Screens: PubChem BioAssay, National Center for Advancing Translational Sciences (NCATS)
An excerpt weighted towards active compounds, which were near 8.1% of everything screened.
MCF10A rereplic = induces DNA re-replication in MCF 10a normal breast cells. MCF 10A DNA re-replication, Hoechst nuclear intensity, 48 h. Potency, µM (top dose mostly 46.1 µM), actives largely listed as activators. hit rate 2.9% among 350,000; further: nearly all actives have a fitted effect of over 50% in size
KB-V1 MDR tox = kills drug-selected multidrug resistant KB-V1 cells; hit rate 3.4% among 400,000; Potency, µM (titrated, usually from 46.1 µM), most hits filed as cytotoxic; KB-V1 MDR cells viability, CellTiter-Glo, 72 h; further: nearly all actives have a fitted effect of over 60% in size
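Potencies derive from concentration-effect curves fitted to normalized luminescence (CellTiter-Glo) of KB-V1 cells treated for 72 h at 37 degrees C in phenol-red-free DMEM containing 10% FBS.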
KB-3-1 tox = kills parental KB-3-1 adenocarcinoma cells | Potency, µM (top dose mostly 46.1 µM), most hits filed as cytotoxic | KB-3-1 viability, CellTiter-Glo ATP luminescence, 72 h | hit rate 1.4% among 400,000; further: nearly all actives have a fitted effect of over 60% in size
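Using CellTiter-Glo luminescence, growth of non-resistant KB-3-1 adenocarcinoma cells is assessed 72 h after pin-tool compound addition at 37 °C. Normalized responses across the concentration series yield fitted curves.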
SW480 rerep = DNA re-replication induction in SW480 cells; SW480 DNA re-replication, Hoechst DNA content imaging, 48 h; Potency, µM (doses to about 46.1 µM), most hits filed as activators; hit rate 1.8% among 340,000; AID 624297; further: nearly all actives have a fitted effect of over 55% in size
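First, 250 cells per well were seeded. Next, compound or vehicle (23 nL) was pinned in, plates sat 48 hr at 37 C. Finally Hoechst was added for 40 min before fluorescence scanning.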
ELG1 DNA repair = blocks ELG1-dependent DNA repair in HEK293T cells; hit rate 2.3% among 330,000; HEK293T ELG1-luciferase reporter, luminescence, 16 h; DNA damage induced by 5-fluorouridine; Potency, µM (titrated, usually from 46.1 µM), most hits filed as inhibitors; further: nearly all actives have a fitted effect of over 55% in size
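5-Fluorouridine DNA damage + compound/DMSO, 2,000 cells/well, 16 h, 37 °C/5% CO2. ONE-Glo, 30 min RT, luminescence. Readout = decrease in reporter signal.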
A number is an active result; . = inactive; ? = inconclusive; / = no result given; [ ] = remark or other dose. The call rests on the fitted dose curve; in most records, active means well fitted curve in the direction sought with a large enough effect; inconclusive means small, poorly fitted or top-dose-only effect, or another doubt; inactive means no such curve, though single readings can be large; an effect the other way counts as inactive or inconclusive.

SMILES	MCF10A rereplic	KB-V1 MDR tox	KB-3-1 tox	SW480 rerep	ELG1 DNA repair
CC(C)NC(=O)NC(=O)COc1ccc(Br)cc1Br	23µM	?	.	.	?
O=C(Nc1ccccc1)c1ccc(S(=O)(=O)N2CCCCC2)cc1	.	.	.	.	.
Cc1cc(C)c(NC(=O)CSc2nnc(CN3CCOCC3)n2C)c(C)c1	.	.	.	29µM	.
CC(=O)N1CC(=O)N=C1SCC(=O)Nc1nc(-c2ccccc2)c(-c2ccccc2)s1	21µM	.	.	.	.
CCOc1ccc(/C=N/NC(=O)c2cc(-c3ccco3)nc3ccccc23)cc1	4.1µM	.	.	?	.
CCOc1cc(/C=N/NC(=O)c2ccncc2)ccc1OS(C)(=O)=O	.	.	.	.	.
Cc1oc2c(cc(NS(=O)(=O)c3ccc(Cl)cc3)c3ccccc32)c1C(=O)OCc1ccccc1	/	.	.	/	/
CCN(C(=O)c1ccc(S(=O)(=O)N2CCC(C)CC2)cc1)C1CCS(=O)(=O)C1 (stereo not given)	.	.	.	?	.
Cc1ccc2cc(C)c3nnc(SCC(=O)c4cccs4)n3c2c1C	.	.	.	.	.
Cc1cccc2cc(CN(Cc3ccco3)C(=O)c3ccncc3)c(=O)[nH]c12	.	.	.	.	11µM
CN(C(=O)Cn1cnc2sccc2c1=O)C1CCCCC1	.	.	.	.	.
NS(=O)(=O)c1ccc(NC(=O)c2cc(Cl)ccc2Cl)cc1	.	.	.	.	.
CSc1nc(Nc2ccc(C)cc2C)cc(-c2ccccc2)n1	/	.	.	/	/
COc1ccccc1NC(=O)C1=C(C)Nc2nc(-c3cccnc3)nn2C1c1ccccn1 (stereo not given)	.	.	.	.	/
Cc1ccc(Cn2nnnc2CN2CCC(c3nc4ccc(Cl)cc4[nH]3)CC2)cc1	?	3.3µM	18µM	.	23µM
O=C(CSc1nc2ccccc2c(=O)n1CC1CCCO1)Nc1ccc(F)cc1 (stereo not given)	.	.	?	.	?
CN(C)CCCNC(=O)c1cc2sc3ccccc3c2s1	7.31µM	.	.	?	?
CC(=O)N1CCN(S(=O)(=O)c2cccc(C(=O)OCC(=O)NCc3ccccc3Cl)c2)CC1	/	.	.	/	/
Cc1cc2nc(NC(=O)C3(C)CCCN(C(C)C)C3)[nH]c2cc1C (stereo not given)	/	.	.	/	/
COc1cc(C(=O)OC(C)C(=O)Nc2ccc3c(c2)OCO3)ccc1OCc1c(C)noc1C (stereo not given)	.	.	.	.[9.22 µM]	?
Cc1cc(/C=N/NC(=O)Cn2c3ccccc3c(=O)c3ccccc32)c(C)n1-c1ccccc1	21µM	.	.	.	.
Cc1cc(OCCCN2CCC(C(O)(c3ccccc3)c3ccccc3)CC2)ccc1Br	/	21µM	?	/	/
N#CCc1cc2ccc3cccc4ccc(c1)c2c34	.	7.3µM	?	.	.
Clc1ccc(N2CCN(/N=C/c3ccncc3)CC2)cc1	.	?	.	.	21µM
CCn1c(SCC(=O)c2ccccc2)nnc1-c1cc2cc(Br)ccc2o1	?	18.4µM	?	.	.
SMILES	MCF10A rereplic	KB-V1 MDR tox	KB-3-1 tox	SW480 rerep	ELG1 DNA repair
COc1ccc(Nc2ncnc3ccccc23)cc1	.	.	.	.	.
COc1cccc(-c2cnc(C(O)c3cc(C)cc(C)c3)[nH]2)c1 (stereo not given)	/	.	.	/	/
O=C(Nc1ccc(OCC(=O)N2CCOCC2)cc1)c1ccccc1Cl	.	.	.	.	?
Cc1nnc(NCc2ccccc2)c2ccccc12	.	.	.	.	.
C=CCNC(=O)COc1ccc(S(=O)(=O)NC2CCCCC2)cc1	10µM	.	.	15µM	.
O=C(/C=C/c1ccc(Cl)cc1)Nc1cc(S(=O)(=O)N2CCOCC2)ccc1N1CCOCC1	.	?	?	?	26µM
CCCCN1C=C(C(=O)OC)C(c2ccccc2Cl)C(C(=O)OC)=C1	7.3µM	.	.	?	.
COC(=O)c1c(N)[nH]c(C(=O)c2ccccc2)c1-c1ccc(Cl)cc1	/	.	.	/	/
O=C(CSc1nnc2n(C3CCCC3)c(=O)c3ccccc3n12)N1CCCCCC1	.	.	.	.	?
COc1ccc(CCNc2oc(COc3ccccc3F)nc2C#N)cc1	?	.	.	.	.
CCN(CC)c1ccc(C(=O)N/N=C(\C)c2cccnc2)cc1	.	?	.	.	.
CCCCC(=O)N/N=C/c1ccc(Sc2cccc3cccnc23)o1	.	?	.	.	?
Nc1nc2c(-c3ccc(Br)cc3)nnn2c2ccccc12	5.2µM	.	.	10µM	?
C[C@H](CO)N1C[C@H](C)[C@H](CN(C)S(=O)(=O)c2cn(C)cn2)Oc2ccc(NC(=O)Nc3ccc(C(F)(F)F)cc3)cc2CC1=O	?	?	4.1µM	?	?
CCN(CC)c1ccc(-c2nn3c(-c4ccccc4OC)nnc3s2)cc1	?	1.5µM	0.82µM	1.3µM	?
CC(=O)O[C@H]1C(=O)[C@@]2(C)[C@H]([C@H](OC(=O)c3ccccc3)[C@]3(O)C[C@H](OC(=O)[C@H](O)C(NC(=O)c4ccccc4)c4ccccc4)C(C)=C1C3(C)C)[C@]1(OC(C)=O)CO[C@@H]1C[C@@H]2O (stereo not given in full)	?	?	0.0092µM	0.065µM	?
C/C(N)=C(/C#N)C(=O)CSc1nc2ccccc2c(=O)n1CCCOC(C)C	.	.	.	.	?
C[C@@]12C(=O)Nc3ccc(F)cc3C(=O)N1[C@H]1c3cc(Cl)ccc3OC[C@@H]1[C@@H]2c1ccccc1	18µM	.	?	21µM	.
CC(=O)Nc1nonc1NC(=O)CSc1nc2ccccc2o1	.	.	.	21µM	.
Cc1ccc(Cn2nnc3c(=O)[nH]c(C4CCN(C(=O)c5cccs5)CC4)nc32)cc1	.	.	?	.	9.2µM
CCc1ccc(NCc2cc3ccc(OC)cc3n(CC(=O)Nc3ccc(C)c(Cl)c3)c2=O)cc1	/	.	?	/	/
CN(C)/C=N/C(=S)Nc1ccc(Cl)cc1	.	.	.	.	?
CCC(CC)C(=O)N(C)c1c(C)nc2c(OCc3ccc(Cl)cc3)cccn12	/	?	.	/	/
CCc1cccc(C)c1NC(=O)CN1C(=O)NC(CCc2ccccc2)C1=O (stereo not given)	.	.	.	.	.
COc1ccc(/C=C2\SC(=Nc3ccccc3OC)NC2=O)cc1	3.26µM	?	?	?	.
COc1ccccc1C(CNC(=O)C1CCN(C(=O)Nc2ccccc2)CC1)N1CCCC1 (stereo not given)	.	.	.	.	?
